# Screening data from PubChem.
# CD11b adhes enh: CD11b/CD18-fibrinogen binding enhancement. P05107+P11215. AID 1499. 93,000 tested, 0.07% active. K562 CD11b/CD18 adhesion to fibrinogen, ATPlite luminescence. activation, % at 10 µM;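 active = 10 µM primary screen giving 50% or more activity, confirmed by 40% or more on retest at that dose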
# CYP2C19 act: activators of human cytochrome P450 2C19. recombinant CYP2C19, luciferin-H EGE luminescence; hits give high values; 0 = fully inhibited enzyme, 1 = untreated enzyme. AID 1025. activation factor at 5 µM. P33261. 96,000 tested, under 10 active;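 active = activation factor of at least 2 at 5 µM in the primary screen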;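 note: 0 = wells with 2.5 mM tranylcypromine and 1 = vehicle-only wells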
# CYP2C9 act: activators of human CYP2C9 | activation factor at 5 µM | recombinant CYP2C9, luciferin-H conversion, luminescence; hits give high values; factor 1 = untreated enzyme, 0 = blocked | P11712 | 96,000 tested, 1.4% active;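 active = activation factor of 2 or more for CYP2C9 at a 5 µM dose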;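 note: 0 = sulfaphenazole-blocked wells and 1 = vehicle-only wells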
# Target sequence (P11712 whole entry, looked up): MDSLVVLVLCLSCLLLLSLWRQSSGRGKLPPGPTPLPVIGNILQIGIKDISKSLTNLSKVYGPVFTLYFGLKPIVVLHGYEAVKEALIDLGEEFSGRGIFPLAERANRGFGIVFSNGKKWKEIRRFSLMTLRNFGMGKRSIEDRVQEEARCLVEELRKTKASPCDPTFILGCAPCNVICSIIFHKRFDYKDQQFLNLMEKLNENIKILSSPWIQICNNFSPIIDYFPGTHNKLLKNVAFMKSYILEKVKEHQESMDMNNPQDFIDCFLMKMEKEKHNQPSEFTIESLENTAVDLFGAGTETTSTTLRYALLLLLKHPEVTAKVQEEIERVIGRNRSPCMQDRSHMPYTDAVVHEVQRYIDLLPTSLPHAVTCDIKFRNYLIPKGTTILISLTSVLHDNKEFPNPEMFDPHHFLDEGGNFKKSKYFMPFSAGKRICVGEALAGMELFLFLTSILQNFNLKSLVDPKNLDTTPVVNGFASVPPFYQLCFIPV
# Mac1 fbg inh: blocks human CD11b/CD18 adhesion to fibrinogen | 93,000 tested, 0.54% active | K562 CD11b/CD18 adhesion to fibrinogen, ATPlite luminescence; Mn2+ added to activate the integrin | inhibition, % at 10 µM;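 active = primary inhibition of 50% or more at 10 µM, then 40% or more on retest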
# CYP2C19 inh: blocks human cytochrome P450 2C19 | AID 778 | P33261 | inhibition, % at 5 µM | 96,000 tested, 21% active | CYP2C19 Supersomes, luciferin-H EGE luminescence, 30 min;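 active = CYP2C19 inhibition above a set limit at 5 µM in the primary screen, cut at about 50% in these data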;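 note: plate controls were negative control wells for no effect and 2.5 mM tranylcypromine positive control for full effect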
# CYP2C9 inh: human CYP2C9 inhibition; P11712; CYP2C9 Supersomes, luciferin-H conversion, luminescence; inhibition, % at 5 µM; 96,000 tested, 20% active;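 active = blocking of liver enzyme CYP2C9 beyond about 50% at 5 µM, limit read from the data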
# The depositor's hits bear a star; / = no result given. Hits are enriched below; roughly 28% of the tested compounds scored in any of these assays.
SMILES,CD11b adhes enh,CYP2C19 act,CYP2C9 act,Mac1 fbg inh,CYP2C19 inh,CYP2C9 inh
CN(CCc1ccccn1)C1CC(=O)N(c2ccc(Cl)cc2)C1=O (stereo not drawn),1,0.7,1.3,3,28,-25
Cc1[nH]c(=O)[nH]c(=O)c1/C=N/NC(=O)[C@@H](NC(=O)OC(C)(C)C)C(C)C,-4,1.1,1,8,-5,2
Cc1nc(SCC(=O)Nn2c(-c3ccccc3)nc3ccccc3c2=O)n[nH]1,0,1,0.7,-1,0,30
N#CCc1ccc(NS(=O)(=O)c2ccc(C3CCCCC3)cc2)cc1,-12,/,/,103,/,/
CCOC(=O)CSC1=C(C#N)C(c2ccc(OC)cc2)C2=C(CC(C)(C)CC2=O)N1 (stereo not drawn),-4,0.3,0.4,-1,72*,63*
Cc1ccc(-c2cc(C(=O)N3CCOCC3)c3ccccc3n2)cc1,-1,0.3,0.5,-7,70*,46
Cc1ccccc1NC(=O)CN1C(=O)NC2(CCCCC2)C1=O,1,0.9,0.8,-58,11,24
Cc1cccc(N2CCN(C(=O)c3cccn4c(=O)c5c(C)c(C)sc5nc34)CC2)c1C,2,0.1,0,9,92*,96*
CS(=O)(=O)NC1CCN(Cc2ccccc2)CC1,4,1,0.5,-2,1,46
Cc1[nH]n(-c2ccccc2)c(=O)c1-c1ccccc1,1,0.9,0.8,2,8,23
CCN(CC)c1ccc(C(=O)N/N=C(\C)c2ccc(OC)c(OC)c2)cc1,7,/,/,8,/,/
CC12CCC(C(=O)NCc3ccc4c(c3)OCO4)(C(=O)C1=O)C2(C)C (stereo not drawn),-2,0.4,0.7,-20,56*,30
CC(C)CC(=O)Nc1cccc(C(=O)Nc2ccccc2C(=O)O)c1,-4,0.9,0.3,0,7,74*
COc1cc(/C=C/C(=O)OCC(=O)c2c[nH]c3ccccc23)ccc1OC(F)F,14,/,/,14,/,/
Cc1c(NC(=O)C(C)OC(=O)c2c3c(nc4ccccc24)CCC3)c(=O)n(-c2ccccc2)n1C (stereo not drawn),6,/,/,-18,/,/
O=C(O)COc1ccc2c(c1)OCCO2,-2,1.1,1.1,3,-7,-10
N#Cc1c(-c2ccccc2)ccnc1Oc1ccccc1,/,0.5,0.8,/,53*,24
C=CCSc1n[nH]c2nc3c(c(=O)n12)C1(CCCC1)Cc1ccccc1-3,-4,1.1,0.8,-3,-12,22
COCc1[nH]nc2c1C(c1cc(OC)c(O)c(OC)c1)C(C#N)=C(N)O2 (stereo not drawn),4,0.9,0.9,81,8,10
C=CCOc1ccc(CNn2nnnc2N)cc1,0,0.9,1.1,10,10,-12
CN(C)Cc1c(O)ccc2oc(Cc3ccccc3)cc12,-1,0.3,0.8,-7,72*,23
CCOc1ccc(C2SCC(=O)N2c2c(C)n(C)n(-c3ccccc3)c2=O)cc1 (stereo not drawn),-3,0.3,0.3,-4,67*,71*
O=C(Nc1ccc(Cl)cc1)N(C1=NCCC1)c1ccc(OC(F)F)cc1,3,0.7,0.4,-1,26,61*
COc1ccc(/C=N/n2c(N)c(S(=O)(=O)c3cccs3)c3nc4ccccc4nc32)cc1OC,13,1,0.2,-9,1,77*
O=C(CCCc1nc2ccccc2s1)Nc1nccs1,-2,0.6,0.7,-11,42,29
SMILES,CD11b adhes enh,CYP2C19 act,CYP2C9 act,Mac1 fbg inh,CYP2C19 inh,CYP2C9 inh
COc1cc2[nH]c(=O)n(CCCCCC(=O)N3CC=C(c4ccccc4)CC3)c(=O)c2cc1OC,-3,0.2,0.4,27,83*,61*
O=C(COC(=O)C1=COCCO1)Nc1ccc2c(c1)OCO2,-3,1.1,1.1,0,-6,-6
O=C(COC(=O)CCC(=O)c1ccc(Cl)cc1)NCC1CCCO1 (stereo not drawn),-6,0.4,0.8,-3,59*,23
O=S(=O)(Nc1nc2c(s1)CCCC2)c1ccc(F)cc1,-1,0.8,0.7,2,15,34
O=C(C(Sc1ccccc1)c1ccccc1)N1CCN(c2ccccc2)CC1 (stereo not drawn),0,/,/,-8,/,/
Cc1cccc(CN(CC(=O)N/N=C/c2cccs2)S(=O)(=O)c2ccc(Cl)cc2)c1,/,0.3,0.3,/,74*,70*
CCC1CCCCN1c1nc(-c2ccncc2)nc2ccccc12 (stereo not drawn),0,0,0,-14,99*,100*
Cc1ccc(S(=O)(=O)n2ccc(-c3cccc(OCc4c(F)cccc4Cl)c3)n2)cc1,/,0.8,0.3,/,20,68*
Clc1ccc(-n2nnnc2-c2ccccc2)cc1,0,0,0.4,-8,98*,61*
COc1ccc2cc(CCNC(=O)c3ccc(Br)o3)c(=O)[nH]c2c1,0,0.5,0.8,-48,51*,25
O=c1c2ccccc2c(C=NCCCN2CCOCC2)c(O)n1Cc1ccccc1,3,0.4,0.3,27,65*,71*
O=C(CN1CCN(CCC(=O)Nc2ccccc2F)CC1)Nc1ccc(Cl)cc1,-4,0.8,0.5,3,23,46
CC(=O)c1cccc(NS(=O)(=O)c2ccc(N/C=C\C(=O)c3ccc(C)cc3)cc2)c1,-3,0.8,0.4,-6,15,65*
CC(C)CN(CC(C)C)C(=O)CC(=O)NC(=O)c1ccc(Cl)cc1,-3,0.7,0.8,-7,34,25
COC(=O)C1=C(C)Nc2ncnn2C1c1ccc(OC(=O)c2ccccc2)cc1 (stereo not drawn),19,0.6,1.2,-2,40,-22
CC(=O)c1c(N2CCN(C(=O)c3ccco3)CC2)nc(=S)n(-c2ccccc2)c1C,8,1.1,1.1,-14,-5,-8
CC1CCN(c2nnc(-c3cccs3)c3ccccc23)CC1,2,/,/,19,/,/
Cn1cc(C(=O)NC2CCCCCCC2)c(=O)c2cc(S(=O)(=O)N3CCCC3)ccc21,25,0.9,0.2,0,6,84*
Cc1ccc(S(=O)(=O)/C=C/c2ccccc2)cc1,2,/,/,-15,/,/
O=C(COC(=O)/C=C/c1ccccc1Cl)NCCc1ccc(Cl)cc1Cl,7,/,/,4,/,/
CC(C)CN1C(=O)C(=O)N(CC(=O)NCc2ccc3c(c2)OCO3)C1=O,-5,0.5,0.8,4,49,17
Cc1ccc(CNC(=O)CSc2nc(N3CCCCC3)nc(N3CCCCC3)n2)cc1,3,0.3,0.9,-38,71*,11
CCOC(=O)Cc1csc(SCC(=O)N2CCN(c3ccc(OC)cc3)CC2)n1,-4,0.8,0.5,1,16,45
Cn1c(=O)c2cn(Cc3ccc(Cl)cc3)cc2n(C)c1=O,-2,0.4,0.4,3,63*,58*
CC1CCC2(CC1)NC(=O)N(Cc1nc(-c3ccccc3)no1)C2=O (stereo not drawn),-2,0.7,1,-10,33,-2
CCc1ccc(C(C)NC(=O)/C(C#N)=C\c2cn[nH]c2-c2ccccc2)cc1 (stereo not drawn),-3,0.9,1,28,13,0
